# CRFR2-BP antag: antagonists of CRF-binding protein/CRF-R2 receptor complex | HEK293 CRF-R2/CRF-BP, CRF-induced calcium fluorescence | inhibition, % at 11.8 µM | hit rate 0.59% among 350,000;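 active = inhibition of the ligand-induced calcium signal above about 50% at the single tested concentration, limit read from the data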
# GRIN3A LBD mod: NR3A (human) ligand-binding domain modulation. Tm shift relative to glycine control, % at 25 µM. NR3A LBD differential scanning fluorimetry, Tm shift; 0% = protein alone, 100% = glycine-bound protein. hit rate 2.5% among 340,000;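 active = melting temperature shift of at least 10% of the positive control shift, at one fixed dose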
# TMEM16A inh: inhibitors of mouse TMEM16A calcium-activated chloride channel. hit rate 1.2% among 310,000. HEK293 TMEM16A/YFP iodide influx fluorescence, ionomycin. Q8BHY3. normalized B-score (activity score, 25-100; higher = stronger inhibition) at 10 µM;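 active = ratio plate-corrected score three or more library SD toward inhibition, starting fluorescence score within five deviations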;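 also: score derived from kinetic fluorescence span divided by baseline fluorescence per well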
# CRFBP-R2 agonist: CRF-BP/CRF-R2 complex agonism. HEK293 CRF-R2/CRF-BP, calcium dye fluorescence (FLIPR); percent of saturating CRF peptide response. activation, % at 13.2 µM. hit rate 0.46% among 350,000;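 active = activation of at least 50%, plus an integration ratio under a set limit after plate pattern correction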
# ANO1 activ: activators or potentiators of mouse TMEM16A chloride channel. Q8BHY3. HEK293 TMEM16A/YFP-H148Q/I152L, iodide quench fluorescence; active compounds read low. B-score at 10 µM. hit rate 0.3% among 340,000. AID 623877;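 active = fluorescence-ratio B-score plate-corrected deviation score at least 3 library SD below zero, with starting fluorescence score within 5 deviations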;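 also: channel opened by trigger with iodide after compound preincubation; score built on the fluorescence ratio of max minus min over baseline; more negative score means more quench and so TMEM16A activation or potentiation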
# MPTP block: permeability transition pore inhibition | AID 602449 | isolated mouse mitochondria, Ca2+ swelling absorbance, 30 min | hit rate 1.4% among 360,000 | inhibition, % at 10 µM;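 active = inhibition of 50% or more, scaled per plate between neutral and stimulator controls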
# A number is an active result; 0 = inactive; - = not tested or not shown. Rows were chosen to be rich in hits. Some 5.1% of all compounds tested hit in one or more screens of this group.
SMILES,CRFR2-BP antag,GRIN3A LBD mod,TMEM16A inh,CRFBP-R2 agonist,ANO1 activ,MPTP block
O=C(COc1ccc(/C=N/NC(=O)c2ccncc2)cc1)Nc1cccc([N+](=O)[O-])c1,0,16,0,0,0,0
CNC(C)C(=O)NC(C(=O)NC(C)C(=O)NNc1ccccc1)C(C)C (stereo not drawn),-,-,-,-,-,0
CCOc1ccc(/C=N/OCC(=O)NC(c2ccccc2)c2ccccc2)cc1,0,0,0,54,0,0
Oc1ccc(N=Nc2ccc(Br)cc2)c(O)c1,0,0,0,0,0,0
CN(N=Nc1cccc([N+](=O)[O-])c1)c1ccccc1,0,0,0,0,0,0
COc1ccc(Cl)cc1C(=O)NNC(=O)c1[nH]c(C)c(C(C)=O)c1C,0,15.4,-,0,0,0
COc1ccc(/C=N/NC(=O)c2ccc(OC)c(OC)c2)cc1COc1c(F)c(F)c(F)c(F)c1F,0,12,0,0,0,0
Cc1nc(Nc2ccc(S(N)(=O)=O)cc2)sc1C(=O)Nc1ccccc1,0,33,0,0,-8.9,0
COc1cccc(CNC(=O)COC(=O)/C=C/c2ccc(SC)cc2)c1,0,0,-,0,0,0
COc1cc(NC(=O)[C@@H]2CCCN(S(=O)(=O)c3cccc4cccnc34)C2)cc(OC)c1OC,0,0,25,0,0,0
CC1CCCCC1NC(=O)C1CCC(CNS(=O)(=O)c2ccc3c(c2)C(C)(C)C(=O)N3C)CC1 (stereo not drawn),-,-,-,-,-,0
Fc1cccc(NC(=S)NNc2ccccc2)c1,0,0,0,0,0,0
Fc1ccccc1Nc1nc2ccccc2o1,0,34,0,0,0,0
Cc1ccc(NC(CC(=O)c2ccccc2)C(=O)O)cc1Cl (stereo not drawn),0,0,0,0,0,0
CCN(C[C@H]1N[C@@](CC)(C(=O)OC)[C@H]2C(=O)N(C)C(=O)[C@@H]12)S(=O)(=O)c1ccc(C(C)(C)C)cc1,0,18.1,-,0,0,0
COc1c(F)c(F)c(C(=O)Nc2ccc(-c3nc4ccccc4[nH]3)cc2)c(F)c1F,0,13.4,0,0,0,0
N#CC1=C(N)SC(N)=C(C#N)C1c1ccoc1,-,-,0,-,-,-
CC(C)NC(=O)N(C)C[C@@H]1OCc2cnnn2CCCC(=O)N([C@H](C)CO)C[C@@H]1C,0,-,-,0,-,0
COCCCn1c(SC(C)C(=O)Nc2c(C)n(C)n(-c3ccccc3)c2=O)n[nH]c1=O (stereo not drawn),0,0,-,0,0,0
COCCn1c(SCC(=O)Nc2cccc(OC)c2)nnc1-c1ccccc1,0,11,0,0,0,0
CCOC(=O)c1ccc(NC(=S)NCC(O)c2ccccc2)cc1 (stereo not drawn),0,10,0,0,0,0
CN(C)S(=O)(=O)Oc1cccc(C(=O)Nc2cccc(Cl)c2)c1,0,0,0,0,0,0
Cc1cc(Br)ccc1OCCCCNCCO,0,0,0,0,0,0
COc1ccc(NC(=O)Nc2ccc(F)cc2)cn1,0,0,0,0,0,0
COCCN1C(=O)/C(=C/c2ccc(OCc3ccc(C(=O)O)cc3)c(OC)c2)SC1=Nc1ccccc1,0,0,100,0,0,0
SMILES,CRFR2-BP antag,GRIN3A LBD mod,TMEM16A inh,CRFBP-R2 agonist,ANO1 activ,MPTP block
CC(=O)NC(Cc1ccc(C(C)C)cc1)C(=O)NC1CCN(C(=O)c2cccc(C)c2)CC1 (stereo not drawn),53.4,0,0,0,0,0
CC(Oc1ccc(Cl)cc1)C(=O)NNC(=S)NC(=O)c1ccco1 (stereo not drawn),0,0,0,134.6,0,0
O=C(c1ccco1)N1CCN(C(=O)c2cc(-c3ccccc3)nc3ccccc23)CC1,0,0,0,0,0,0
CC(Oc1ccc(Br)cc1)C(=O)N(C)CC(=O)Nc1ccc(N2CCOCC2)cc1 (stereo not drawn),0,0,0,0,0,0
O=C(O)CCCN1C(=O)/C(=C/c2ccncc2)SC1=S,0,0,0,0,0,0
Cc1cccc(NC(=O)C(=O)NCCc2c[nH]c3ccccc23)c1C,0,0,0,0,-5.6,0
CC(=O)N(C(C)=O)c1ccc2c(c1)OCCO2,0,-,-,0,-,0
CN(C)c1ccc(NC(=O)/C=C/c2ccccc2Cl)cc1,0,31,0,0,0,0
COc1ccccc1N(C(=O)CCl)c1cn(C(C)=O)c2ccccc12,0,0,0,0,0,0
Cc1cc(S(=O)(=O)NC2CCCCC2)ccc1OCC(=O)NCC1CCCO1 (stereo not drawn),57.1,0,0,0,0,0
CCN(CC)c1ccc2cc(C(N)=O)c(=O)oc2c1,0,0,0,0,0,0
Oc1ccccc1C1CC(c2cccs2)=NC(c2ccc(Cl)cc2)N1 (stereo not drawn),0,10.1,0,0,0,0
Oc1c(Br)cc2oc3c(c2c1CNCc1ccccc1)CCCC3,0,0,0,0,0,0
CC(=O)N1CCN(S(=O)(=O)c2c(C)n(C)c(=O)n(C)c2=O)CC1,0,0,0,0,0,0
CCN(CC(=O)Nc1c(F)cccc1F)C(=O)c1ccc2ccccc2n1,0,15,0,0,0,0
Cc1ccc(SCc2c(C#N)c3ccccc3n2C)cc1,0,0,25,0,0,0
CCc1ccc(CNc2ccc3c(c2)ncn3CC)cc1,0,0,0,0,-6.9,0
Cc1ccc(CN2CC(C(=O)N(C)CC(=O)Nc3cccc(F)c3)CC2=O)cc1 (stereo not drawn),0,0,0,0,0,0
O=C(COC(=O)c1ccccc1O)Nc1ccc2ccccc2c1,0,15,-,0,0,0
O=C(NC1CCCC1)C(c1ccco1)N1CCC(O)(c2ccc(Cl)cc2)CC1 (stereo not drawn),-,-,-,-,-,0
CCOC(=O)C(Oc1ccc2c(-c3ccccc3)cc(=O)oc2c1)c1ccccc1 (stereo not drawn),0,11,0,0,0,0
CCN(CC)c1ncnc2c1ncn2[C@H]1CN(Cc2ccc(Cl)cc2)C[C@@H](CO)O1,-,-,-,-,-,0
O=C(COC(=O)CNC(=O)c1ccccc1)NCc1ccc2c(c1)OCO2,0,0,-,0,0,0
Nc1ccccc1N=Nc1ccccc1N,0,23,0,0,0,0
CCCCNc1nc(CC)c2c(c1C#N)CCCC2,60.5,0,0,0,0,0
Cn1c(SCC(=O)N2c3ccccc3Sc3ccc(Cl)cc32)nnc1-c1ccco1,0,11,0,0,0,0
C/C(=N\OC(=O)Nc1ccc(Cl)cc1)c1ccc(F)c(F)c1,0,36,0,0,0,0
CN(C)c1ccc(C(=O)C(=O)N2CCN(c3ccccc3)CC2)cc1,-,-,-,-,-,0
Cc1ccc(-n2nnnc2SCc2nnc(-c3ccccc3Br)o2)cc1,136,0,0,0,0,0

# Compound activity (PubChem)
